Results on 113 sequences are retold here after publication PMC5836133, “The intracellular immune receptor Rx1 regulates the DNA-binding activity of a Golden2-like transcription factor”.

The full ranking holds about 16,000 sequences; the median of “e-score” is about -0.044, and the highest 2% start at about 0.38. The list comes from a sample in which the highest values are over-represented; it also holds similar and randomly drawn sequences.

The target in this test is T1, GST-NbGlk1(82-244) (Nicotiana benthamiana).
T1 chain: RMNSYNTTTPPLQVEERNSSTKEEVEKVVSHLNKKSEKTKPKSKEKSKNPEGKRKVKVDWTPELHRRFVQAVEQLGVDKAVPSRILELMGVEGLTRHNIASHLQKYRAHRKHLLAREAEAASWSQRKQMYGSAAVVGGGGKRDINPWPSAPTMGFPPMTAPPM
Briefly: protein-binding microarray; NbGlk1 is a Golden2-like transcription factor of Nicotiana benthamiana; high values mean tight binding. The conditions noted are these: protein: recombinant; tags: GST (pTH6838); dsDNA, one strand shown.
In the case of AGTGCGAT, the binding signal worked out at 0.313 ± 0.00866 E-score.

ATCCACCC: the binding signal is 0.255 ± 0.0461 E-score. As for AACGTAAT, the binding signal turned out to be 0.361 ± 0.0152 E-score. To ATCTCCGG belongs 0.318 ± 0.0623 E-score; to AGGATCCT, 0.307 ± 0.0236 E-score; to AATGAAAT, 0.236 ± 0.00744 E-score.

With ATCCGGAT, the binding signal turned out to be 0.422 ± 0.0228 E-score. With ACAGTATA, the binding signal came to 0.203 ± 0.12 E-score.

With ATATGCAC, the binding signal stood at 0.266 ± 0.0704 E-score. As for ATATAAAA, the binding signal was 0.212 ± 0.0169 E-score. Turning to AATTGAAA, the binding signal was determined as 0.226 ± 0.0522 E-score. To AATCACAG belongs 0.3111 ± 0.000659 E-score; to ACTTGGAT, 0.263 ± 0.0442 E-score; to AAAGCAAT, 0.27 ± 0.0827 E-score. With AGGATCGC the figure was 0.357 ± 0.0151 E-score; with ACGATTCG, 0.324 ± 0.025 E-score; with AAATCCTC, 0.414 ± 0.051 E-score. With ATGCAAAT the figure was 0.299 ± 0.0135 E-score. AAAATCAT: the binding signal was found to be 0.302 ± 0.0817 E-score.

Take AAAGATTA: the binding signal was 0.318 ± 0.0346 E-score. To ACGATCGC belongs 0.252 ± 0.0832 E-score; to AATCCTGG, 0.3628 ± 0.00311 E-score; to ACAGATAT, 0.415 ± 0.0135 E-score. For the sequence AATATTGA, the binding signal worked out at 0.222 ± 0.0953 E-score.

Turning to ATCACGTA, the binding signal was 0.257 ± 0.0112 E-score. For CAAGATTG, the binding signal was determined as 0.308 ± 0.0144 E-score. With ATTCCGAG the figure was 0.275 ± 0.0409 E-score; with AATCATGT, 0.304 ± 0.0651 E-score. With ATGTAGTA the figure was 0.223 ± 0.0748 E-score; with AATCTGTC, 0.391 ± 0.00978 E-score.

Take ATAAAATC: the binding signal was 0.409 ± 0.00541 E-score. With ATTCCCGA the figure was 0.333 ± 0.0675 E-score; with ACCGAATC, 0.363 ± 0.0171 E-score; with ACCGAAAT, 0.338 ± 0.0315 E-score. Take AAGATTCG: the binding signal amounted to 0.41 ± 0.0145 E-score. To AATCAAGG belongs 0.258 ± 0.0284 E-score.

For the sequence ACAATATA, the binding signal amounted to 0.206 ± 0.0382 E-score. To AATGATTC belongs 0.22 ± 0.0193 E-score; to AGATTATG, 0.35 ± 0.0249 E-score; to AATCTGAG, 0.415 ± 0.0436 E-score.

With ATTACCTG, the binding signal was 0.213 ± 0.0963 E-score. With ATTCTCAC the figure was 0.299 ± 0.0167 E-score. To ATCCTTTA belongs 0.274 ± 0.0111 E-score; to AATCGTTG, 0.203 ± 0.0845 E-score. Consider ATTACAAC, for which the binding signal was 0.257 ± 0.0217 E-score.

In the case of ACAGAATC, the binding signal came out at 0.45398 ± 0.00026 E-score. With AGAATATC the figure was 0.4346 ± 0.00342 E-score; with ATATCCTC, 0.402 ± 0.00645 E-score. In the case of ACTGAAAT, the binding signal worked out at 0.278 ± 0.0182 E-score.

ATCCCGTA: the binding signal came out at 0.31 ± 0.0475 E-score. On to ACGAGATC, for which the binding signal is 0.41 ± 0.00651 E-score.

Consider AGTATCTA, for which the binding signal worked out at 0.305 ± 0.0244 E-score. With ACGATATC, the binding signal was found to be 0.444 ± 0.0119 E-score. Regarding ACGATCTG, the binding signal came to 0.298 ± 0.0786 E-score. To ATATTGAG belongs 0.214 ± 0.00643 E-score; to ACTGAATA, 0.204 ± 0.00699 E-score.

Take AAATCCAT: the binding signal turned out to be 0.422 ± 0.0113 E-score.

In the case of CAAATCCC, the binding signal came to 0.315 ± 0.0145 E-score. Take ATACTCCA: the binding signal was determined as 0.208 ± 0.0394 E-score. To AATCCTAC belongs 0.3426 ± 0.00211 E-score; to AATCCCGT, 0.366 ± 0.0273 E-score. With ATGGATTG the figure was 0.21 ± 0.0605 E-score; with ATCATAAA, 0.232 ± 0.00949 E-score. As for AAGATCCA, the binding signal stood at 0.24 ± 0.0941 E-score. With ATCGTCAA the figure was 0.231 ± 0.0882 E-score; with AATAAATC, 0.253 ± 0.0219 E-score; with ACGAATCC, 0.361 ± 0.00735 E-score. With ATTCGAAA the figure was 0.208 ± 0.0296 E-score. To ATATCAAG belongs 0.298 E-score. With ATTCCAAG, the binding signal is 0.205 ± 0.0718 E-score. In the case of AAATCGCA, the binding signal is 0.3786 ± 0.00224 E-score. Regarding AAGTAATC, the binding signal worked out at 0.337 ± 0.0373 E-score. As for AATCAGCA, the binding signal came to 0.322 ± 0.0337 E-score.

Consider AATCATAG, for which the binding signal worked out at 0.246 ± 0.0935 E-score. With AAATATCA, the binding signal was determined as 0.367 ± 0.0296 E-score.

On to AGGAGATC, for which the binding signal turned out to be 0.382 ± 0.00924 E-score. With ATTTCATG the figure was 0.332 ± 0.0188 E-score. With ATCGTGCG the figure was 0.234 ± 0.00703 E-score. For ATATCTAA, the binding signal worked out at 0.417 ± 0.0517 E-score.

As for ATTCTATA, the binding signal was 0.284 ± 0.0791 E-score.

AATCTCGC: the binding signal worked out at 0.411 ± 0.0281 E-score. Turning to AAAGATTG, the binding signal stood at 0.335 ± 0.0169 E-score. AAGAGATC: the binding signal was found to be 0.377 ± 0.0169 E-score.

ACTGATAC: the binding signal stood at 0.204 ± 0.0454 E-score. In the case of ATCTATGA, the binding signal stood at 0.247 ± 0.0113 E-score. Take ATCTGTGA: the binding signal is 0.344 ± 0.0977 E-score. To AATATATC belongs 0.311 ± 0.00568 E-score. For ATCTCACG, the binding signal turned out to be 0.2 ± 0.0565 E-score. To ATATTGCC belongs 0.249 ± 0.0822 E-score; to AAATTTCC, 0.305 ± 0.0382 E-score. With ATCCCCAA the figure was 0.276 ± 0.0488 E-score; with AGGAAGAT, 0.276 ± 0.00329 E-score.

Regarding AAATAAAG, the binding signal was found to be 0.202 ± 0.0801 E-score. To ACCGGAAT belongs 0.243 ± 0.0509 E-score; to AGATTCGG, 0.413 ± 0.00846 E-score. With AATCAAGA the figure was 0.308 ± 0.0329 E-score. For the sequence AATCTAGT, the binding signal stood at 0.421 ± 0.0336 E-score.

Consider ATCTGCGA, for which the binding signal worked out at 0.35 ± 0.033 E-score.

As to ACTAAAAT, the binding signal turned out to be 0.281 ± 0.0324 E-score.

As for CAGAATCA, the binding signal was determined as 0.373 ± 0.00814 E-score. For AAAGATAC, the binding signal stood at 0.21 ± 0.0674 E-score. To CAGATCTA belongs 0.249 ± 0.0194 E-score.

On to AAGATAAT, for which the binding signal was 0.221 ± 0.0513 E-score. ATGGATTA: the binding signal stood at 0.326 ± 0.0123 E-score. Turning to ATCCCCGG, the binding signal is 0.256 ± 0.0142 E-score.

As for AATATTTG, the binding signal was found to be 0.2529 ± 0.00132 E-score. To AATCCAAA belongs 0.4128 ± 0.00044 E-score; to AATCCAAG, 0.394 ± 0.00595 E-score; to AAATCCGA, 0.427 ± 0.0109 E-score. With AGATATGG the figure was 0.373 ± 0.0298 E-score; with AATTATCC, 0.204 ± 0.00884 E-score. For ATGATATG, the binding signal was determined as 0.251 ± 0.0218 E-score. With AAATCCGG the figure was 0.441 ± 0.0267 E-score.
